Measurements reported in PubChem BioAssay (EPA / NIEHS).
Results filed as inconclusive are left out. Activity calls are given as the source filed them. The calls were made as follows, unless noted: active = hit-call score of the fitted dose curve at least 0.9, where 1 is the maximum; inactive = score below 0.9.

What follows are molecules tested on Interleukin-8 (IL8), CXCL8 (gene 3576) (assay: BSK_3C_IL8: BioMAP Diversity Plus: 3C Assay for Interleukin-8 (IL8) Biomarker Activity (AID 2283020)). Details: primary human endothelial cells (HUVEC); actives raise or lower the signal.
Summary of the method: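 ELISA read-out of IL-8 from human umbilical vein endothelium, measured 24 h after chemical dosing. Activity is expressed relative to DMSO negative control, with both increases and decreases fitted.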
For `O=[N+]([O-])c1ccccc1`, the outcome was “inactive”.
For `CCOP(=S)(S)OCC`, the outcome was “inactive”.
For `CC(C)(C)OOC(C)(C)C`, the outcome was “inactive”.
For `CC(C)Nc1ccc(Nc2ccccc2)cc1`, the AC50 was 12.8 µM (active).
In the case of `CC(C)(C)c1ccc(O)cc1`, the outcome is reported as “inactive”.
For `CC(Cc1ccc(OCC(=O)O)cc1)NCC(O)c1csc(C(F)(F)F)n1` (centres undefined), the outcome was “inactive”.
For `COCCOCCO`, the outcome was “inactive”.
`ClC(Cl)c1ccccc1` was tested, and the outcome was “inactive”.
In the case of `COP(=O)(CCC(=O)NCO)OC`, the outcome is reported as “inactive”.
In the case of `Nc1ccc(Cl)cc1`, the outcome is reported as “inactive”.
In the case of `C=CC(=O)OCC(F)(F)C(F)F`, the outcome is reported as “inactive”.
For `COP(=O)(O)OC`, the outcome was “inactive”.
With `CCCCN(CCCC)SN(C)C(=O)Oc1cccc2c1OC(C)(C)C2` the AC50 was 36.4 µM (active).
For `CCOS(=O)(=O)OCC`, the outcome was “inactive”.
`O=c1ssc(Cl)c1Cl` was tested, and the AC50 was 7.48 µM (active).
With `c1ccc(OP(Oc2ccccc2)Oc2ccccc2)cc1` the outcome was “inactive”.

These molecules were tested on Monokine induced gamma interferon (MIG), CXCL9 (gene 4283) (assay: BSK_3C_MIG: BioMAP Diversity Plus: 3C Assay for Monokine induced gamma interferon (MIG) Biomarker Activity (AID 2283021;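 as to AC50: MIG protein level measured by immunoassay in the treated endothelial cultures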)). Details: primary human endothelial cells (HUVEC); actives raise or lower the signal.
Summary of the method: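 Read-out is ELISA detection of MIG on human umbilical vein endothelial cells, taken 24 h after dosing. Gain or loss of signal was scored relative to DMSO controls using bidirectional curve fitting.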
With `O=[N+]([O-])c1ccccc1` the outcome was “inactive”.
In the case of `CCOP(=S)(S)OCC`, the outcome is reported as “inactive”.
`CC(C)(C)OOC(C)(C)C` was tested, and the outcome was “inactive”.
`CC(C)Nc1ccc(Nc2ccccc2)cc1` was tested, and the AC50 was 20 µM (active).
In the case of `CC(C)(C)c1ccc(O)cc1`, the outcome is reported as “inactive”.
With `CC(Cc1ccc(OCC(=O)O)cc1)NCC(O)c1csc(C(F)(F)F)n1` (centres undefined) the outcome was “inactive”.
`COCCOCCO` was tested, and the outcome was “inactive”.
In the case of `ClC(Cl)c1ccccc1`, the outcome is reported as “inactive”.
In the case of `COP(=O)(CCC(=O)NCO)OC`, the outcome is reported as “inactive”.
For `Nc1ccc(Cl)cc1`, the outcome was “inactive”.
For `C=CC(=O)OCC(F)(F)C(F)F`, the outcome was “inactive”.
With `COP(=O)(O)OC` the outcome was “inactive”.
With `CCCCN(CCCC)SN(C)C(=O)Oc1cccc2c1OC(C)(C)C2` the outcome was “inactive”.
For `CCOS(=O)(=O)OCC`, the outcome was “inactive”.
For `O=c1ssc(Cl)c1Cl`, the AC50 was 14.8 µM (active).
In the case of `c1ccc(OP(Oc2ccccc2)Oc2ccccc2)cc1`, the outcome is reported as “inactive”.

Each molecule was assayed against human Vitamin D Receptor (VDR), VDR (gene 7421) (UniProt P11473) (assay: ATG_VDR_TRANS: Attagene TRANS-FACTORIAL HepG2 Assay for human Vitamin D Receptor (VDR) (AID 2283022; active = hit-call score of the fitted dose curve at least 0.9, where 1 is the maximum)). Details: not given.
Chain of human Vitamin D Receptor (VDR), VDR (gene 7421) (P11473 whole entry, looked up, the tested form may be a part): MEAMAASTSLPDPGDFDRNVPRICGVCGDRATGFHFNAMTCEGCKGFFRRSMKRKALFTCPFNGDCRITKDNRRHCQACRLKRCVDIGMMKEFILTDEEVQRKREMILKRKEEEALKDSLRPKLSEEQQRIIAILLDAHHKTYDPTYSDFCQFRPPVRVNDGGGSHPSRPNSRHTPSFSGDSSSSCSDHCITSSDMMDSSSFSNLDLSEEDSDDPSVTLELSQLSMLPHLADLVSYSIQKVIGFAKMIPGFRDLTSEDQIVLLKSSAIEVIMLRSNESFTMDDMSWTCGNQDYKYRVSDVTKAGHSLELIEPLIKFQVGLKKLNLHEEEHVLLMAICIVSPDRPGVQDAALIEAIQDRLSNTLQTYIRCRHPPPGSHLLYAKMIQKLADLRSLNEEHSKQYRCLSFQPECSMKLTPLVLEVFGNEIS
Summary of the method: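 HepG2 cells were transiently transfected with multiple GAL4-UAS reporter units, so signal reflects exogenous chimeric receptor-Gal4 activity. After 24 h compound exposure, reporter mRNA was measured by RT-PCR, fluorescent labelling and capillary electrophoresis, fitted for gain of signal versus DMSO.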
In the case of `CC(C)(C)N(NC(=O)c1ccc(Cl)cc1)C(=O)c1ccccc1`, the outcome is reported as “inactive”.
In the case of `Clc1ccc(Oc2ccccc2)cc1`, the outcome is reported as “inactive”.
For `CCCCOCC1CO1` (centres undefined), the outcome was “inactive”.
For `CC(O)C#N` (centres undefined), the outcome was “inactive”.
`CCOC(=O)c1ccccc1N` was tested, and the outcome was “inactive”.
In the case of `CO/N=C(/C(=O)OC)c1ccccc1COc1ccccc1C`, the outcome is reported as “inactive”.
With `CCOP(=O)(O)C(N)=O` the outcome was “inactive”.
For `CCN(CC)C1CCCCC1`, the outcome was “inactive”.
With `Nc1ccc(Sc2ccc(N)cc2)cc1` the outcome was “inactive”.
With `O=C(O)CF` the outcome was “inactive”.
In the case of `Oc1ccc(I)cc1`, the outcome is reported as “inactive”.
In the case of `N#Cc1ccc(O)cc1`, the outcome is reported as “inactive”.
In the case of `CC(=O)c1ccc(-c2ccccc2)cc1`, the outcome is reported as “inactive”.
`CCCCN(CC)C(=O)SCCC` was tested, and the outcome was “inactive”.
For `O=S(=O)(c1ccc(O)cc1)c1ccc(O)cc1`, the outcome was “inactive”.
With `C/C(=N\NC(=O)Nc1cc(F)cc(F)c1)c1ncccc1C(=O)O` the outcome was “inactive”.
In the case of `NNC(N)=S`, the outcome is reported as “inactive”.
